The results in this text go back to PubChem BioAssay AID1508621 (National Center for Advancing Translational Sciences (NCATS), 2021).

Inconclusive results are not listed. A number with no mark means an inactive call. Activity calls are given as the source filed them. Calls come from the whole dose curve; as a rule, active = well fitted inhibition curve with a large enough effect; inconclusive = small, poorly fitted or top-dose-only effect; inactive = no such curve, though single readings can be large or run the other way.
Potency is the fitted concentration of half-maximal effect.

A short description of this test: Confirmatory qHTS for Identification of Small Molecule Inhibitors of Huntingtin Promoter Activity.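 For activity change, negative = inhibition: 0% = vehicle control and -100% = zero luminescence signal.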 Note: nearly all actives have a fitted effect of over 65% in size. As to conditions: HEK293 HTT promoter firefly luciferase reporter, 24 h; series mostly up to 57.5 µM; activity change, negative = inhibition: at the top concentration. In a few lines:
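Plated reporter HEK293 cells (24 h) received library compounds at up to 57.5 uM final or 50 uM PTC124, incubated 24 h at 37C; firefly luciferase luminescence was then recorded with Dual-Glo reagent.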
Turning to `Cc1oc(-c2cccc(Cl)c2)nc1CN1CCC(C(=O)NCCCN2CCN(c3ccc(F)cc3)CC2)CC1`, the Potency is 13.5 µM (active). For `COc1ccc(NC(=O)Cn2c(SCc3ccc(F)cc3)nc3cccnc32)cc1OC`, the “activity change, negative = inhibition” value was -9.83%. On the same count and under the same terms, in the case of `CCN(CC)CCNC(=O)c1c(C)[nH]c(C=C2C(=O)Nc3ccc(F)cc32)c1C` it was 2.34% [at 115 µM]. As to `CC(=O)N1CCCc2cc(S(=O)(=O)N3CCCC(C(=O)N4CCN(c5ccccc5)CC4)C3)ccc21` (stereo not drawn), the Potency was 9.53 µM (active). Consider `CC(=O)Nc1ccc(S(=O)(=O)Nc2cc(-c3cn4ccccc4n3)ccc2C)cc1`, for which the “activity change, negative = inhibition” value is 10.7%. On to `CCC(=O)N1CCc2cc(S(=O)(=O)NCCC(=O)Nc3ccc(CC)cc3)ccc21`, for which the “activity change, negative = inhibition” value is -15.9%. Take `O=C(Cn1c(=O)oc2cc(S(=O)(=O)N3CCCCC3)ccc21)NCc1ccc(Cl)cc1`: the “activity change, negative = inhibition” value was -22.9%. In the case of `CSc1ccc(/C=C/c2nc3ccccc3n2S(=O)(=O)c2ccc(F)c(C)c2)cc1`, the “activity change, negative = inhibition” value was -51.1%.
